The experiment concerns the target CBL. The experiment in a line: pooled miR-30 sensor sort-seq; sequence = guide strand. As to conditions: shRNA.
Sequence TATCTGAGAGAGTTCGGCGGGC came in with a sensor-assay potency score (higher = more potent) of -0.0196.

Sequence TTACATAGTTGGAATGTGGAGC came in with a sensor-assay potency score (higher = more potent) of 0.417. As to TCACCATCCAGAGACAACCAGC, the sensor-assay potency score (higher = more potent) was -1.24. Take TTATACATTGCTTCATACGTAC: the sensor-assay potency score (higher = more potent) was -0.141. Turning to TTGTTGTAGGATCACCATCCAG, the sensor-assay potency score (higher = more potent) was -1.34. Take TTCAGAGTTGATTCTCCGCGGG: the sensor-assay potency score (higher = more potent) was -0.689. In turn, TTATTGTGAGGGATTGTCTGGA gave a sensor-assay potency score (higher = more potent) of 0.335. Take TTCCTGAGCAAAGAGGACCAGG: the sensor-assay potency score (higher = more potent) is -0.903. The same measure for TACAGCTATCAATCTGCTGGTC: -0.313. In the case of TGAGGGAACACATACTCGCTGC it was -0.456; in that of ATACGTACAGCTATCAATCTGC, 0.514.

In turn, TTTCTTCATCAAATTCTCCATA had a sensor-assay potency score (higher = more potent) of -0.795. TTTCACTTCGTCATACGTCAAA: the sensor-assay potency score (higher = more potent) was -0.674. In turn, TTTGTGAATGAATTTCTGGAGC had a sensor-assay potency score (higher = more potent) of -0.665.

In the case of AAATTCTCCATAAACACCCTAA, the sensor-assay potency score (higher = more potent) is -0.0479.

The record behind these values is the OligoGym collection.
Note: reference of the scale not given here.
